# Legend:
# Experiment in all cases: PBM binding z-score (relative to random genomic background probes); higher = stronger binding; sequences stand for … in GC…GCGATTGACAGCGTAGAATGAAGG
# [1] = system: RARb homodimer (NR concentration 270 nM)
# Method in brief: (§1)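 Random background probes are the reference for binding z-scores. These scores derive from regression-normalized fluorescence on custom Agilent 4×180K protein-binding microarrays incubated 1 h with ligand-free nuclear receptor dimers. Binding was detected with antibodies against each partner (one per run).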
# [2] = system: RARg:RXRa (NR concentration 270 nM, RXRa partner concentration 90 nM)
# Method in brief: as §1
# [3] = system: RARg homodimer (NR concentration 270 nM)
# Method in brief: as §1
# [4] = system: RXRa DBDmut IVT, anti-RXR (DBD mutation: RXRa K156A/R161A, NR concentration 90 nM)
# Method in brief: as §1
# [5] = system: RXRa homodimer (NR concentration 180 nM)
# Method in brief: as §1
# [6] = system: THRa:RXRa (NR concentration 90 nM, RXRa partner concentration 90 nM)
# Method in brief: as §1
# [7] = system: THRa homodimer (NR concentration 90 nM)
# Method in brief: as §1
# [8] = system: VDR homodimer (NR concentration 270 nM)
# Method in brief: as §1
Sequence,PBM binding z-score [1],PBM binding z-score [2],PBM binding z-score [3],PBM binding z-score [4],PBM binding z-score [5],PBM binding z-score [6],PBM binding z-score [7],PBM binding z-score [8]
ACTATTAGTTGACCTAGGGCAACCGATACGACGC,3.05,2.88,2.36,0.89,2.55,2.96,1.6,0.946
CCAGACAGGTGACAAGGTAACTCAGCCTCGATTA,0.759,0.862,0.728,0.06,0.446,1.24,0.784,-0.45
ACAGACAGGTGGTGAAGGTAACTCAGGCTATCAT,0.218,0.00728,-0.0161,-0.443,0.0945,0.769,0.206,-0.381
AATACAGGGTCATCGTAGGCCATAGTACGCACAG,3.72,5.77,4.97,3.55,6.52,4.94,1.54,3.64
CCAGACAGGTGAAAGGCAACTCAGTCTGGTACGC,0.304,0.225,0.332,-0.268,0.712,0.000923,-0.701,0.202
CTATCAAGGTGAACAAGGTCGTTGATTACTATTC,1.7,1.76,1.54,1.5,1.7,3.12,1.85,2.72
TCATTTAGGTAAAGGTGAAAGTCGAACGATATGA,1.52,1.74,1.44,0.874,2.07,2.01,0.0517,0.0443
TTACCAAGGTGAAAGGTCGTTAATGCACGCCTTG,2.23,3.93,2.08,0.25,5.05,3.23,0.834,0.976
ACTATTAGTTGACTTACGGCAACCGATACGACGC,0.0214,0.528,0.668,0.643,0.39,0.386,-0.0482,-0.179
CTTACTGGGCCACGAAAGGTCATTGATTCAGTGA,4.85,5.14,4.77,1.19,5.84,4.12,1.15,1.78
CCTCACGGGTCACGAGGTTATAGCACGACGAGCG,3.79,5.79,5.33,1.43,6.4,3.36,1.24,2.22
ATCTCTAGGTAAAAGTTCGGTGAATCCCGAGGAT,0.446,0.536,0.526,0.2,0.463,0.583,0.177,0.68
TCTATTAGTTGGAGGGCAACCGACGAGTCCGTTT,1.31,0.442,0.781,1.47,0.834,0.528,0.592,1.86
ATATGTAGGTTAGCTTGGGTCATTCAGACTAGGC,2.7,2.07,1.67,0.678,1.89,4.29,1.36,1.36
GGGACGAGGGCAAAGTTGATAGCATCTGTCGACG,1.44,2.17,1.98,2.35,1.9,1.52,0.0608,1.85
GCGACTGGGGCATCAGCAGGTTACCTTAACTTAA,0.872,0.268,0.175,0.145,0.259,1.8,2.05,-0.071
CCTACTGGGCCAAGGGCATTGATCAGTCAAAGCA,0.581,0.0127,0.289,-1.17,-0.4,0.178,-0.634,-0.245
TTAGCAAGGTGAAGGTCGTTGATCCCTCTGTAGA,1.68,1.09,1.04,-0.172,1.53,2.03,0.432,0.356
GCTAGCGGGCCATTTGGGTCACTCAATGACGGGC,1.54,0.986,1.19,-0.841,0.742,1.94,0.129,0.0296
ATATGTAGGTTATCGGGTCATTCGGTTTGCGCAT,2.88,3.2,2.3,1.52,3.53,3.28,2.94,4.19
ATCGAAAGGTCGACGAGGTGAGGATACACCGTTT,3.11,4.27,4.37,1.15,4.45,4.09,2.24,1.2
CCTAGCAGGGCAATCTGGGTCACTCAAGGCTTGA,2.36,1.56,1.89,0.252,0.981,4.24,-0.0319,-0.354
TCTTGTAGATCAGCGGGTTAAGAAAGCTGGCCAA,0.0505,-0.0561,-0.559,0.982,0.349,0.0519,-0.241,-0.169
ATCACTAGGTAAGACTCAGTTCAGTGAAGAACGC,0.405,0.282,0.333,0.204,-0.0584,0.526,0.536,1.28
GCTGCTAGGTCAGGTTGGTCAGCAAACGGGTACG,2.84,2.72,3.54,0.377,1.03,1.92,0.409,0.182
CCTCGTAGGACAACAGGAGGTCAGAGCTGCCAGA,3.16,3.05,3,0.577,2,2.51,0.709,0.704
CTCGAAAGGACGTGCTCAGGTGAGTATACCAAAC,0.589,0.291,0.547,0.19,-0.118,1.17,0.542,-0.391
GGAACGAGGGCAAAGCTGATAGCATCTGTCGACG,0.567,1.03,1.5,2.13,0.836,0.546,-0.597,0.452

# From the supplement of paper PMC6555819
